RE007 growth inh: less growth of the S. pombe RE007 Vpr strain | 0.21% of 360,000 active | Potency, µM (titrated, usually from 92.2 µM), for inactives: top-dose activity change, negative = less growth, hits mostly inhibitors | AID 651644 | S. pombe RE007 Vpr strain, BacTiter-Glo ATP luminescence, 24 h; active = well fitted falling curve with a large enough effect; inconclusive = small, poorly fitted or top-dose-only effect; inactive = no such curve, though single readings can be large or run the other way; also: % is scaled to controls: 0 for no effect and ±100 for the full control effect; nearly all actives have a fitted effect of over 50% in size
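Fission yeast strain RE007, carrying one chromosomally integrated HIV-1 vpr copy, was seeded at OD 0.01 in PMG+AL medium with 23 nL pinned compound. After 24 h at 30 °C and 99% humidity, viability was read by BacTiter-Glo luminescence.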
NS1 inh: inhibitors of influenza NS1 protein function; Potency, µM (series often up to 46.1 µM), inactives show at the highest dose activity, positive = more growth; 0.4% of 270,000 active; also: actives are rising curves; nearly all actives have a fitted effect of over 50% in size
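Read-out: OD600 growth recovery of NS1-expressing budding yeast. Cells grown overnight at 30C in -URA glucose medium, washed, resuspended and diluted 1:100 in 2% galactose assay medium, pH 6.0. Same strain lacking NS1 served as positive control.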
SARS PLP yeast: blocks SARS-CoV papain-like protease in a yeast assay. Potency, µM (top dose mostly 32.9 µM), without a hit: top-dose activity, positive = growth rescue, most hits filed as activators. AID 485353. 0.19% of 330,000 active. S. cerevisiae expressing SARS-CoV PLpro, growth rescue; also: 0% is about no effect; nearly all actives have a fitted effect of over 55% in size
Pf growth 96h: inhibits malaria parasite growth, 96 h | P. falciparum luciferase reporter growth, 96 h | Potency, µM (highest dose often 28.7 µM), for the others: at the top dose activity change, negative = inhibition, most hits filed as inhibitors | 6.9% of 320,000 active | AID 504834; active = well fitted inhibition curve with a large enough effect; inconclusive = small, poorly fitted or top-dose-only effect, or another doubt; inactive = no such curve, though single readings can be large or run the other way; also: % is scaled to controls: 0 for no effect and ±100 for the full control effect
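Readout is luminescence from an integrated firefly luciferase in P. falciparum. Red cells, 2% hematocrit and 0.05% parasitemia final, were cultured with compound through two parasite generations (96 hours) at 37 C, 5% CO2.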
Pf growth 48h: P. falciparum growth inhibition at 48 hours (one generation). P. falciparum luciferase growth in erythrocytes, 48 h. AID 504832. 5.9% of 310,000 active. Potency, µM (top dose mostly 28.7 µM), without a hit: at the highest dose activity change, negative = inhibition, hits mostly inhibitors; active = well fitted inhibition curve with a large enough effect; inconclusive = small, poorly fitted or top-dose-only effect, or another doubt; inactive = no such curve, though single readings can be large or run the other way; also: % is scaled to controls: 0 for no effect and ±100 for the full control effect
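Here the parasites carry a stable luciferase gene and grow inside erythrocytes in Albumax-based RPMI medium with compound for one erythrocytic cycle. Activity is scored as loss of luminescent signal.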
* hit, by the source's call; ? = inconclusive; . = not tested or not shown; [ ] = dose if it differs, or a comment. Compounds with a hit are over-represented: about 9.5% of the library has one in this group of screens. Unless noted, calls follow the shape of the full dose curve. Potency is read from the fitted curve at half-maximal effect.

SMILES | RE007 growth inh | NS1 inh | SARS PLP yeast | Pf growth 96h | Pf growth 48h
Cc1ccc(S(=O)(=O)N(c2cccc(C(F)(F)F)c2)C2C=CS(=O)(=O)C2)cc1 (configuration not stated) | 23.0% | 7.2% | 4.9% | 16.5µM* | .
COc1ccc(S(=O)(=O)N2CCCOC2CNC(=O)C(=O)NCc2cccnc2)cc1 (configuration not stated) | 1.4% | 3.0% | 9.2% | 2.0% | -4.9%
O=c1[nH][nH]c2c1[C@H](c1ccccc1)O[C@H](C1CCCCC1)C2 | -8.8% | . | . | . | .
O=S(=O)(c1c(F)cccc1F)N1CCN(C(=S)NCc2ccc3c(c2)OCO3)CC1 | -5.6% | 11.3% | -1.6% | 2.08µM* | 2.08µM*
Fc1cnc(N2CCN(c3ccccc3)CC2)nc1N1CCN(c2ccccc2)CC1 | -8.8% | 17.6% | -9.3% | 0.5% | 13.1µM*
CC(C)(C)c1ccc(NC(=O)N2CCCN(c3ccc([N+](=O)[O-])cn3)CC2)cc1 | 4.7% | -2.0% | -2.7% | ? | 8.28µM*
Cc1onc(-c2c(F)cccc2Cl)c1C(=O)N(C)C1CCCCC1 | 0.6% | -3.8% | 6.9% | -14.3% | 40.9%
O=C(CN1CCOCC1)Nc1ccc(NC(=O)c2ccccc2F)cc1 | -2.7% | 7.1% | -1.5% | -7.8% | 1.8%
Cc1cc2c(Nc3cccc(O)c3)ncnc2s1 | 5.9% | 10.1% | . | 9.4% | 365.8%
CC(C)CC(NC(=O)OC(C)(C)C)c1cn([C@@H](CCC(=O)OC(C)(C)C)C(=O)N2CCN(C(=O)OC(C)(C)C)CC2)nn1 (some centres not stated) | -5.2% | 7.6% | 0.0% | 10.4µM* | ?
Cc1ccc(C(=O)Nc2cc(S(=O)(=O)N3CCOCC3)ccc2N2CCCC2)cc1 | 1.4% | . | 1.8% | -21.7% | ?
O=S(=O)(Cc1ccccc1Cl)NCCc1ccc(F)cc1 | -2.8% | -23.3% | -11.3% | 5.3% | 2.3%
C[C@@H](C(=O)Nc1ccc2ccccc2c1)[C@H]1C[C@]1(C)[C@H](NP(=O)(c1ccccc1)c1ccccc1)c1ccccc1 | . | ? | 5.3% | 10.4µM* | ?
CCC1CN(C(=O)N2CCC(C(=O)NCc3ccc(C)o3)CC2)c2cc(C)ccc2O1 (configuration not stated) | 7.8% | 0.2% | -0.2% | 13.5% | ?
CCn1ccnc1CN(C)Cc1cn(C)nc1-c1ccccc1F | 0.8% | -2.0% | 0.2% | 9.28µM* | -4.2%
COC1CCCN(C(=O)c2cccc(OC3CCN(S(C)(=O)=O)CC3)c2)C1 (configuration not stated) | -2.3% | 3.2% | 6.0% | ? | 31.7%
O=C(C1CCC1)N1CCC(O)(c2cccc(F)c2)CC1 | -9.8% | . | 0.3% | -15.2% | -19.3%
Cc1ccc2nc(-c3cccc(Br)c3)cc(C(=O)NC3CC3)c2c1 | 0.5% | 0.2% | -10.2% | ? | 4.65µM*
C=CCn1c(Cc2c[nH]c3ccccc23)n[nH]c1=S | 6.4% | ? | 5.5% | -80.4% | 13.1µM*
COCCNC(=S)N/N=C1\CC(C)CC(C)(C)C1 (configuration not stated) | 23.4% | . | -0.2% | 4.65µM* | ?
COc1ccc(-c2csc(NC(=O)C3=COCCO3)n2)c(OC)c1 | ? | . | -3.4% | 73.5% | 30.6%
O=c1cc(N2CCc3ccccc3C2)[nH]c(=O)n1-c1ccc(Br)cc1 | 5.6% | 3.0% | -0.3% | 7.38µM* | 20.7%
CCN(Cc1ccncc1)C(=O)c1cc(COc2c(F)cccc2F)on1 | -11.8% | -11.6% | -0.4% | 10.4µM* | 5.2%
O=S(=O)(NCc1ccccn1)c1cccc2cccnc12 | . | 1.0% | . | . | .
COc1ccc(C(C(=O)NC2CCCC2)N(C(=O)c2snc(C(N)=O)c2N)c2cc(C)ccc2OC)cc1OC (configuration not stated) | -9.2% | 7.7% | 2.2% | ? | ?
SMILES | RE007 growth inh | NS1 inh | SARS PLP yeast | Pf growth 96h | Pf growth 48h
CC(C)(C)NCC(O)Cn1cc(C=O)c2ccccc21 (configuration not stated) | 13.9% | . | 0.0% | ? | 11.0%[5.75 µM]
CN1/C(=C\C=N\NC(=O)c2cccnc2)C(C)(C)c2ccccc21 | -8.6% | 7.6% | -0.2% | ? | 0.586µM*
CCC(C)(C)NC(=O)C(c1cccc(OC)c1)N(C(=O)CNC(=O)c1cccs1)c1cccnc1 (configuration not stated) | -7.6% | -4.8% | 1.7% | -15.6% | ?
CCC(C)(C)NC(=O)CN(C(=O)CNS(=O)(=O)c1ccc(C)cc1)c1ccc2c(c1)OCCO2 | 17.7% | -6.1% | 1.8% | . | 6.57µM*
CN(C)CC(NC(=O)c1cccc(S(=O)(=O)Nc2ccc3c(c2)OCO3)c1)c1ccccc1 (configuration not stated) | -20.4% | . | -7.2%[6.58 µM] | 4.15µM* | ?
CCOC(=O)c1c(C)n(C)c2ccc(OC)c(NC(=O)CN3CCN(Cc4ccccc4)CC3)c12 | -1.3% | -4.4% | 4.5% | 25.8% | 10.4µM*
Cc1cc(C)n(-c2nc(N(c3ccccc3)c3ccccc3)nc(-n3nc(C)cc3C)n2)n1 | -21.1% | 22.5% | 11.9% | ? | 2.62µM*
COc1ccc2cc3c(N)nn(C(=O)c4ccccc4Cl)c3nc2c1 | -7.7% | -3.7% | -1.8% | ? | 8.28µM*
Cc1ccc(S(=O)(=O)NC(=O)C2(C)CCN2C(=O)CC2CCCC2)cc1 (configuration not stated) | 6.4% | . | . | . | .
Cc1coc2c(C)c3oc(=O)c(CCC(=O)NCCCN4CCOCC4)c(C)c3cc12 | -17.0% | -10.7% | -9.9% | ? | ?
Nc1ccc(C(=O)N/N=C/c2sc(N3CCOCC3)nc2-c2ccccc2)cc1 | 7.3% | 17.1% | -23.4% | ? | ?
CN(C)CCNc1cc(-c2ccncc2)nc2ccccc12 | -4.9% | 2.1% | -0.1% | 3.29µM* | 11.7µM*
COc1cc(NC(=O)C2CCN(S(=O)(=O)c3ccc(N4CCCC4=O)cc3)CC2)cc(OC)c1 | 1.6% | 4.1% | 2.9% | 9.28µM* | -27.2%
CCNC(=O)NC(=O)C(C)Sc1nc2ccccc2c(=O)n1-c1cccnc1 (configuration not stated) | 9.2% | 1.2% | -3.8% | 0.928µM* | 1.04µM*
O=C(Nc1ccccc1C(=O)N/N=C/c1ccncc1)c1ccccc1 | 8.91µM* | . | -16.9% | ? | 422.9%
COc1ccc(OC)c(C2CC(=O)N3CN(c4ccccc4)CSC3=C2C#N)c1 (configuration not stated) | -1.6% | -43.0% | 2.7% | ? | .
CCCCCCN1Cc2ccccc2C1 | -0.4% | 9.0% | -0.6% | 8.3% | 33.7%
O=C(O)c1ccc2c(=O)n3c(nc2c1)/C(=C/c1ccc(F)cc1)CC3 | 12.3% | -2.4% | 0.3% | -12.3% | 2.0%
Cc1ccc(Cn2nnc3c(=O)[nH]c(C4CCN(S(=O)(=O)c5cc(C)ccc5C)CC4)nc32)cc1 | 9.6% | ? | 6.5% | . | 5.22µM*
OC(COCc1ccccc1)CN1CCN(Cc2ccc3c(c2)OCO3)CC1 (configuration not stated) | 7.5% | -1.8% | -4.8% | -28.1% | 6.5%
COC(=O)[C@@]12C[C@@H](CC(=O)N3CCCC3)C(=O)N(Cc3ccccc3)C1=CCC(C)(C)C2 | -4.2% | . | . | . | .
Cc1cccc(-c2cc(C(=O)Nc3ccncc3)c3ccccc3n2)c1 | -11.3% | 12.2% | -8.1% | 2.33µM* | 1.04µM*
O=C(C/C=N\OCc1ccc([N+](=O)[O-])cc1)Nc1ccc(Cl)cc1 | -6.4% | . | -10.5% | -11.8% | -2.5%

Assay outcomes: PubChem, National Center for Advancing Translational Sciences (NCATS)
